Compounds with a hit are over-represented: about 1.1% of the library has one in this group of screens.
LAP4-GFP MLPCN: modulators of TOR pathway LAP4-GFP in S. cerevisiae | 0.34% of 320,000 active | S. cerevisiae LAP4-GFP multiplex, flow cytometry GFP, 3 h; median GFP as percent of DMSO wells | GFP response vs DMSO, % at 10 µM;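 active = GFP response vs DMSO above a set limit, about the screen mean plus 3 SD, cut at about 150% in these data; inconclusive = under 70 cell events counted for the yeast strain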
MEP2-GFP yeast: yeast TOR pathway MEP2-GFP modulation | GFP response vs DMSO, % at 10 µM | AID 2016 | 0.51% of 330,000 active | S. cerevisiae MEP2-GFP strain, flow cytometry GFP, 3 h; 100% = DMSO control level;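 active = GFP response versus DMSO above a set limit, roughly screen mean plus 3 SD, cut at about 180% in these data; inconclusive = fewer than 70 cells counted for a yeast strain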;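 note: median GFP fluorescence of the barcode-gated MEP2-GFP cells per well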
RPL19A-GFP yeast: alters RPL19A-GFP fluorescence in TOR pathway yeast screen; S. cerevisiae RPL19A-GFP strain, flow cytometry, 3 h; stronger effect = lower value; percent response vs DMSO, % at 10 µM; 0.3% of 330,000 active; AID 2025;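 active = percent response vs DMSO below 50%; inconclusive = fewer than 70 events counted for the yeast strain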;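 note: median channel GFP fluorescence of the barcoded RPL19A-GFP strain; ratio of sample median GFP to plate DMSO average so 100% = DMSO; lower means less RPL19A-GFP as with rapamycin TOR inhibition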
AGP1 TOR yeast: yeast TOR pathway AGP1-GFP modulation; 0.02% of 320,000 active; S. cerevisiae AGP1-GFP multiplex flow cytometry, 3 h; GFP as percent of DMSO wells; AID 2066; GFP response vs DMSO, % at 10 µM;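 active = GFP response relative to DMSO above a set limit, near screen average plus 3 SD, cut at about 150% in these data; inconclusive = fewer than 70 cells counted for the yeast strain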;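 note: median GFP channel fluorescence of the gated AGP1 strain per well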
VLA-4 inh: inhibition in a human VLA-4 binding assay; P13612; VLA-4 expressing cells, ligand binding flow cytometry; inhibition, % (about 7 µM as worked out from the volumes in the protocol); 0.2% of 330,000 active; AID 2557; in the data active = inhibition above about 50%
Target sequence (P13612 whole entry, looked up): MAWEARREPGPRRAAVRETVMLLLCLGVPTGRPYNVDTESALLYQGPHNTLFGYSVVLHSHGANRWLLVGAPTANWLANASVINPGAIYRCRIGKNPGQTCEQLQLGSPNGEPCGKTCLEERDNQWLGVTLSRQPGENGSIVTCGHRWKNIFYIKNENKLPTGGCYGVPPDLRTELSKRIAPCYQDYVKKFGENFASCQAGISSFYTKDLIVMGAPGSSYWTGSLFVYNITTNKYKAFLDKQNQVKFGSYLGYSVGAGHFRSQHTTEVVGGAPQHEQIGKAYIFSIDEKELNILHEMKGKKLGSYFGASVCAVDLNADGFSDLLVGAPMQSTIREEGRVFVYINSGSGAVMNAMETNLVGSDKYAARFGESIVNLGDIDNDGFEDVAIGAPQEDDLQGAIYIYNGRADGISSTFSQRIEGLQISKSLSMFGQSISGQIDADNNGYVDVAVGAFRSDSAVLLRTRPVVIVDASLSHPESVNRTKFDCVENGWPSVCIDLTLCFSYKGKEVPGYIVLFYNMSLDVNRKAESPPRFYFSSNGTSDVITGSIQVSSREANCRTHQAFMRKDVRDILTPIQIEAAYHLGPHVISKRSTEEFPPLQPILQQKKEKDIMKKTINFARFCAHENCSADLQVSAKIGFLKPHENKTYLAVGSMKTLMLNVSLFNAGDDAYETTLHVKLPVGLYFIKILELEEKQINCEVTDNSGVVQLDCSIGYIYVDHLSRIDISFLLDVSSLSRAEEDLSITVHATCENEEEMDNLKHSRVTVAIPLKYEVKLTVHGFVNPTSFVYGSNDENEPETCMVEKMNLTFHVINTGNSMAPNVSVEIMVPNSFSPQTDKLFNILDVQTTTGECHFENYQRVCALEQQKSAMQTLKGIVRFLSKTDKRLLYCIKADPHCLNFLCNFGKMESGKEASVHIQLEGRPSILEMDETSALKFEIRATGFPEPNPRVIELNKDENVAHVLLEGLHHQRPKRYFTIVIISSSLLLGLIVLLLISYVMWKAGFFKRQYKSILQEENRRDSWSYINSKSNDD
CIT2-GFP yeast: yeast TOR pathway CIT2-GFP modulation. S. cerevisiae CIT2-GFP strain, flow cytometry, 3 h; 100 means same as DMSO wells. GFP response vs DMSO, % at 10 µM. 0.065% of 320,000 active;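 active = GFP response relative to DMSO above a set limit, near the screen mean plus 3 SD, cut at about 150% in these data; inconclusive = Fewer than 70 cells measured for a yeast strain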;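 note: ratio of well median GFP fluorescence to mean of DMSO wells on the plate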
Active calls of the source: *; ? = inconclusive; / = no result given; [ ] = dose if it differs, or a comment.

SMILES	LAP4-GFP MLPCN	MEP2-GFP yeast	RPL19A-GFP yeast	AGP1 TOR yeast	VLA-4 inh	CIT2-GFP yeast
COCCCN(C(=O)CCOc1ccc(C(C)(C)C)cc1)c1c(N)n(Cc2ccccc2)c(=O)[nH]c1=O	94	94	91	92	16	92
CC(Oc1ccc(Cl)cc1Cl)C(=O)NC1=NN(c2ccccc2)C(=O)C1 (configuration not stated)	157*	102	75	86	9	87
COc1ccc(/C=N/NC(=O)CCC(=O)Nc2ccc(Br)cc2)c(OC)c1	79	830*[may fluoresce violet]	43*[may fluoresce violet]	?	12	?
CC(=O)C1=C(C)Nc2ncnn2C1c1ccccc1OCc1ccccc1 (configuration not stated)	101	304*[may fluoresce violet]	46*[may fluoresce violet]	/	-4	?
Cc1cc(C)c2c(N)c3cccc(C)c3nc2n1	94	322*[may fluoresce violet]	62	25	-18	?
COc1ccc(/C=C/C(=O)NC2CCN(Cc3ccccc3)CC2)cc1OC	102	106	100	98	-1	102
O=C(NCC1CCCO1)c1sc(=S)n2c1[nH]c(=O)c1ccc(C(=O)N3CCCCC3)cc12 (configuration not stated)	96	206*[may fluoresce violet]	42*[may fluoresce violet]	?	33	?
Cc1nn(Cc2ccc(Cl)cc2)c(=O)n1N(C)c1ncc(C(F)(F)F)cc1Cl	116	207*	88	/	3	96
c1cc[n+](CCC[n+]2ccccc2)cc1	98	105	102	100	5	100
O=C(Oc1c(CN2CCOCC2)cc(Cl)c2cccnc12)c1cccs1	85	99	105	92	4	99
O=C(Nc1ccccc1)c1nnsc1S(=O)c1ccc(Cl)cc1 (configuration not stated)	231*	95	59	66	14	58
O=C(NC1CCCCC1)c1ccc2snnc2c1	79	364*[may fluoresce violet]	37*[may fluoresce violet]	?	-4	?
Cc1nn(Cc2ccccc2)c(C)c1CNC(=O)[C@H](C)N=C1NS(=O)(=O)c2ccccc21	87	93	93	90	14	87
O=C(COC(=O)c1ccc2ccccc2n1)Nc1ncc(C(F)(F)F)cc1Cl	92	276*[may fluoresce violet]	38*[may fluoresce violet]	?	-4	?
CC1=NN(c2ccccc2)C(=O)/C1=C/C=C/C=C/N(C)C	112	316*[may fluoresce violet]	39*[may fluoresce violet]	?	10	?
CC(CCc1ccccc1)NC(=O)COC(=O)C(CCC(N)=O)NC(=O)c1ccc(F)cc1 (configuration not stated)	96	96	96	98	-4	110
c1ccc(COC(CN2CCCCCC2)CN2CCCCCC2)cc1	/	105	102	/	5	/
O=C1Nc2ccccc2C(=O)C1(Cl)Cc1ccccc1 (configuration not stated)	184*	86	/	56	0	116
COC(=O)/C=C1/S/C(=N/NC(=O)c2ccc(Cl)cc2Cl)NC1=O	113	177*[may fluoresce violet]	95	39	13	?
Cc1oc2ccccc2c1-c1cn2c(n1)SCC2	95	?	11*[may fluoresce violet]	?	6	?
O=C(CCCCCNC(=S)Nc1ccc(Cl)cc1)C[N+](=O)[O-]	106	107	99	103	13	95
CCCCCCN1C2=NCCCN2c2ccccc21	109	96	103	110	-1	100
O=C(CNS(=O)(=O)c1c(F)cccc1F)NC1CCCc2ccccc21 (configuration not stated)	94	97	101	103	1	101
COc1cc(OC)cc(C(=O)O/N=C(\N)c2cccc(C)c2)c1	99	101	100	71	8	108
CCC(=O)OCCNc1cc(Sc2nc3ccccc3s2)c2nonc2c1[N+](=O)[O-]	259*	94	77	92	17	50
SMILES	LAP4-GFP MLPCN	MEP2-GFP yeast	RPL19A-GFP yeast	AGP1 TOR yeast	VLA-4 inh	CIT2-GFP yeast
CCOC(=O)C1(Cc2ccccc2Cl)CCN(S(=O)(=O)N(C)C)CC1	94	94	93	93	11	84
O=C(CSc1nnc(COc2ccc(Cl)cc2)o1)NC1CC2CCC1C2 (configuration not stated)	76	253*[may fluoresce violet]	64	19	-18	?
Cc1ccc(O)c(C(=O)c2coc(=N)c(C(=O)NC(C)C)c2)c1	118	274*[may fluoresce violet]	22*[may fluoresce violet]	?	-11	?
Cc1nn(Cc2ccc([N+](=O)[O-])cc2)c(=O)n1N(C)c1ncc(C(F)(F)F)cc1Cl	90	94	94	91	-6	88
Cc1ccc(C(=O)c2ccccc2C(=O)OCC(=O)N2CCCC2)cc1	95	96	93	95	2	91
CCS(=O)(=O)c1ccc2c(c1)N(S(=O)(=O)c1cccs1)CC(C(=O)O)O2 (configuration not stated)	105	98	97	109	1	125
COc1ccc(NS(=O)(=O)c2ccc3c(c2)CCN3C(=O)CCC(=O)O)cc1OC	104	101	101	103	20	105
COc1ccc(NC(=O)c2ccc(OCc3c(C)noc3C)c(OC)c2)cn1	72	190*[may fluoresce violet]	53	?	-5	?
CCc1ccc(C2=NN(C(C)=O)C(c3ccco3)C2)cc1 (configuration not stated)	156*[may fluoresce violet]	79	43*[may fluoresce violet]	?	9	?
CC(C)(C)c1ccc(C(=O)N2CCCN(C(=O)c3ccc(C(C)(C)C)cc3)CC2)cc1	98	103	105	97	9	100
c1ccc(-n2cc(CN3CCC(N4CCOCC4)CC3)c(-c3ccc4c(c3)OCO4)n2)cc1	86	93	93	91	0	93
Cc1cccc(C(=O)N=c2c(C#N)cc3c(=O)n4cccc(C)c4nc3n2Cc2ccco2)c1	83	294*[may fluoresce violet]	17*[may fluoresce violet]	?	-37	?
CCc1cccc(NC(=O)COc2ccccc2)c1	95	252*[may fluoresce violet]	21*[may fluoresce violet]	?	1	?
O=C(Nc1cccc(N=Cc2cc(Cl)cc(Br)c2O)c1)c1ccco1	128	96	95	90	-1	93
O=C(O)c1ccc(SCc2cnc(Cl)s2)cc1	179*	140	111	123	-2	82
CCCCOC(=O)C1CCC[C@@H](C)N1 (some centres not stated)	165*	135	95	132	-8	137
COc1ccc(-c2noc(N3CCCC(C(=O)Nc4ccc(C(C)=O)cc4)C3)n2)cc1 (configuration not stated)	91	98	91	91	3	98
N=c1c(C(=O)NCC2CCCO2)cc2c(=O)n3ccccc3nc2n1Cc1ccc(Cl)cc1 (configuration not stated)	95	112	98	17	23	91
C[C@H]1Oc2ccccc2C(=O)C1C(=O)c1ccccc1 (some centres not stated)	105	106	102	115	6	113

Compound activity from PubChem.
